aSyn UTR inh = MLPCN primary screen, SNCA 5' untranslated region | inhibition, % (tested at 7.5 µM) | AID 1813 | actives 0.82% (n = 300,000) | alpha-synuclein 5'UTR reporter, inhibitor activity; in the data active = inhibition above about 60%;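 also: H4 neuroglioblastoma cells stably carrying SNCA 5'UTR luciferase fusion; 0% = DMSO wells and 100% = positive control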
Ba/F3 V617F tox = loss of viability in JAK2V617F-driven Ba/F3 cells | Ba/F3 EpoR-JAK2V617F viability, ATP luminescence | inhibition, % at 5.6 µM | actives 1.1% (n = 220,000);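 active = inhibition above the campaign mean plus 3 SD over all tested compounds, cut at about 24% in these data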;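 also: cytokine-independent growth of Ba/F3 cells driven by EpoR plus mutant JAK2; 0% = DMSO-treated cells and 100% = JAK inhibitor I control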
APP transl inh = APP translation inhibition. SH-SY5Y APP 5'UTR-luciferase reporter, luminescence. inhibition, % at 2 µM. actives 0.82% (n = 190,000). AID 1285;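 active = inhibition above a set limit, derived from the sample mean plus 3 SD, cut at about 45% in these data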
BaF3 parental = reduces parental Ba/F3 cell viability, JAK2V617F counter-screen; CellTiter-Glo ATP luminescence; inhibition, % at 5.6 µM; actives 1.1% (n = 220,000); AID 1486;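 active = inhibition above a per-campaign cutoff, the mean inhibition of all tested compounds plus 3 SD, cut at about 27% in these data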;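 also: 0% = DMSO wells and 100% = JAK Inhibitor I control wells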
KLF5 inhibitor = inhibitors of KLF5 expression; AID 1700; DLD-1 KLF5 promoter-luciferase reporter, luminescence; inhibition, % at 5 µM; actives 0.23% (n = 290,000);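 active = inhibition above a per-plate limit of that plate's mean compound inhibition plus 3 SD, cut at about 60% in these data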;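 also: 0% = DMSO wells and 100% = LY294002 at 200 µM; higher means less KLF5 promoter-driven luciferase light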
IEC-6 cytotox = kills IEC-6 intestinal cells in KLF5 counter-screen; actives 0.78% (n = 290,000); AID 1825; IEC-6 cytotoxicity, luminescence viability; inhibition, % at 5 µM; in the data active = inhibition above about 22%;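 also: 0% = plate median of test compound wells and 100% = cytotoxic reference compound wells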
* = called active by the depositor. The list is not random: actives were taken first. Their share in the collection is about 2.1%.

For O=C(c1cnccn1)N(Cc1ccco1)C1(C(=O)NC2CCCC2)CCCCC1 the results were aSyn UTR inh 5, Ba/F3 V617F tox 1, APP transl inh 15, BaF3 parental 8, KLF5 inhibitor -17 and IEC-6 cytotox -1.
`CCOc1cc(/C=C(\CC(=O)O)c2nc3ccccc3s2)ccc1OC` gave aSyn UTR inh 18, Ba/F3 V617F tox 9, APP transl inh -9, BaF3 parental 41*, KLF5 inhibitor -5 and IEC-6 cytotox 12.
For CS(=O)(=O)Nc1cccc(C2=NN(C(=O)c3ccco3)C(c3ccco3)C2)c1 (centres undefined) the results were aSyn UTR inh -12, KLF5 inhibitor -17 and IEC-6 cytotox -1.
O=C(CSc1nc2ccccc2c(=O)[nH]1)Nc1ccccc1O was read as aSyn UTR inh -9, KLF5 inhibitor -41 and IEC-6 cytotox -1.
O=C1Nc2ccccc2C1=O was read as aSyn UTR inh -24.
For O=C(Nc1ccc(-c2nc3ccccc3s2)cc1)C1=COCCO1 the results were aSyn UTR inh 94*, Ba/F3 V617F tox 0, APP transl inh -102, BaF3 parental 6, KLF5 inhibitor -99 and IEC-6 cytotox -8.
COCCNC(=O)Cn1nc(-c2ccc(C)cc2)ccc1=O was read as aSyn UTR inh -4, KLF5 inhibitor -30 and IEC-6 cytotox -1.
`CC1CN(S(=O)(=O)c2ccc(C(=O)NCCCn3ccnc3)cc2)CC(C)O1` (centres undefined) gave aSyn UTR inh 105*, Ba/F3 V617F tox -2, APP transl inh 18, BaF3 parental 0, KLF5 inhibitor -23 and IEC-6 cytotox -4.
`O=[N+]([O-])c1ccc(O)c(/C=N/Nc2ncnc3c2cnn3-c2ccccc2)c1` gave aSyn UTR inh 66*, KLF5 inhibitor 15 and IEC-6 cytotox 3.
`Cc1ccc2c(c1)Cc1nc3ccccc3nc1-2` gave aSyn UTR inh 71*, Ba/F3 V617F tox 3, APP transl inh -116, BaF3 parental 4, KLF5 inhibitor -21 and IEC-6 cytotox 9.
For COc1ccc2cc(C(=O)N/N=C/c3sc4ccccc4c3O)ccc2c1 the results were aSyn UTR inh -2, Ba/F3 V617F tox 1, APP transl inh 5, BaF3 parental 3, KLF5 inhibitor -5 and IEC-6 cytotox -4.
CC(C)CN(C(=O)COC(=O)CCC(=O)c1ccc(Cl)cc1)c1c(N)n(Cc2ccccc2)c(=O)[nH]c1=O was read as aSyn UTR inh -2.
O=C1NC(=S)S/C1=C\C=C\c1ccc([N+](=O)[O-])o1 was read as Ba/F3 V617F tox 31*, BaF3 parental 9, KLF5 inhibitor 10 and IEC-6 cytotox -28.
`CC1(C)C2CCC1(C)C(OCC[N+](C)(C)CC(=O)OC1CCCCC1)C2` (centres undefined) gave aSyn UTR inh 4, Ba/F3 V617F tox 100*, APP transl inh 10, BaF3 parental 83*, KLF5 inhibitor 7 and IEC-6 cytotox 2.
COc1cc(/C=C/C(=O)c2ccc([N+](=O)[O-])o2)ccc1O was read as aSyn UTR inh 67*.
`Cc1ccc(C(=O)O/N=C(\N)Cc2cccs2)c(Cl)c1` gave aSyn UTR inh -73, KLF5 inhibitor -174 and IEC-6 cytotox 11.
`CCN(C(=S)NCCOC)c1cccc2ccccc12` gave aSyn UTR inh -32, Ba/F3 V617F tox 32*, APP transl inh 1, BaF3 parental 27*, KLF5 inhibitor -15 and IEC-6 cytotox 2.
For CCOc1ccc(N(C)S(=O)(=O)c2cc(-c3cc(C)no3)ccc2C(C)C)cc1 the results were aSyn UTR inh -13, KLF5 inhibitor -16 and IEC-6 cytotox 1.
For COc1ccc(CCNC(=O)C(C)n2nc(C)c3c(C)n(-c4ccc(C)cc4)nc3c2=O)c(OC)c1 (centres undefined) the results were aSyn UTR inh 6, KLF5 inhibitor -11 and IEC-6 cytotox 6.
Screening Nc1nonc1-n1nnc(C(=O)N/N=C/c2ccccc2F)c1CN1CCc2ccccc21 returned aSyn UTR inh 0, KLF5 inhibitor -8 and IEC-6 cytotox -3.
Cc1sc(NC(=O)c2ccc(=O)n(C)n2)nc1-c1ccccc1 was read as aSyn UTR inh -95, Ba/F3 V617F tox 44*, APP transl inh -11, BaF3 parental 45*, KLF5 inhibitor -57 and IEC-6 cytotox -12.
O=C(NC(CC(=O)N1CCCC(C(F)(F)F)C1)c1ccccc1)c1ccccc1Cl (centres undefined) was read as aSyn UTR inh -18, KLF5 inhibitor -1 and IEC-6 cytotox -4.
COc1ccc(NS(=O)(=O)c2cccc(C(=O)NNC(=O)c3ccc(Br)o3)c2)cc1 was read as aSyn UTR inh 7.
CC1(C(=O)NNC(=O)c2ccc(=O)oc2)CC1Br (centres undefined) was read as aSyn UTR inh -5, Ba/F3 V617F tox 0, BaF3 parental 28*, KLF5 inhibitor 4 and IEC-6 cytotox -3.
Screening CCC(C)NCC(=O)Nc1cc(S(=O)(=O)N(CC)c2ccccc2)ccc1Cl (centres undefined) returned aSyn UTR inh 0, Ba/F3 V617F tox 7, APP transl inh 3, BaF3 parental 46*, KLF5 inhibitor -1 and IEC-6 cytotox -3.
`Cc1ccc(S(=O)(=O)N2CCOCC2)cc1NC(=O)COC(=O)Cn1c(C)csc1=O` gave aSyn UTR inh 2.
For Cc1sc2nc(CN(Cc3cccs3)C(=O)C3CC3)[nH]c(=O)c2c1C the results were aSyn UTR inh -1, Ba/F3 V617F tox 11, APP transl inh 11, BaF3 parental 86*, KLF5 inhibitor -25 and IEC-6 cytotox -7.
CCc1nc2sc3c(O)cc(=O)[nH]c3c2cc1C was read as aSyn UTR inh 7, Ba/F3 V617F tox 3, APP transl inh -2, BaF3 parental 5, KLF5 inhibitor -15 and IEC-6 cytotox 0.
For CNc1nc(N/N=C/c2cc3c(cc2[N+](=O)[O-])OCO3)nc(Nc2ccccc2)n1 the results were aSyn UTR inh 74*, Ba/F3 V617F tox 0, APP transl inh 6, BaF3 parental 5, KLF5 inhibitor -8 and IEC-6 cytotox -8.
For O=C(CCS(=O)(=O)c1ccccc1)NCc1ccccc1 the results were aSyn UTR inh 6, KLF5 inhibitor -17 and IEC-6 cytotox -1.
`CCOC(=O)c1sc(NC(=O)Nc2ccccc2F)nc1C` gave aSyn UTR inh 70*, Ba/F3 V617F tox 1, APP transl inh -162, BaF3 parental 6, KLF5 inhibitor -79 and IEC-6 cytotox -7.
`CCNc1ccc(C(=O)NN=C2CCCC2)cc1[N+](=O)[O-]` gave aSyn UTR inh -11, Ba/F3 V617F tox 1, APP transl inh 65*, BaF3 parental 6, KLF5 inhibitor 3 and IEC-6 cytotox -5.
